# Only a selection was taken, and hits are over-represented in it overall.
# mHTT CaM bind: inhibitors of human mutant huntingtin-calmodulin interaction. AID 1671202. 3.6% of 190,000 active. inhibition, % at 15 µM. AlphaScreen His-mHTT/GST-CaM binding, luminescence;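 further: 0% = both proteins with DMSO and 100% = one protein alone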
# Pf apPOL inh: Pf-apPOL DNA polymerase inhibition; Recombinant Pf-apPOL, molecular beacon fluorescence, 1.5 h; inhibition, % at 10 µM; 0.25% of 210,000 active; AID 1794808
# * marks the source's active call; other numbers are inactive results; i = inactive; · = no result given; + = active, no number; ! = not confirmed by another sample. No stated cut-off is given here; in the data, active means inhibition above about 50%; inactive means the rest.
SMILES,mHTT CaM bind,Pf apPOL inh
Cc1ccccc1OCc1ccc(-c2nc(C#N)c(NCc3cccnc3)o2)o1,54*,-8
CCN1CCc2c(sc(N)c2C#N)C1,7,-22
O=c1[nH]c2ccc(Br)cc2c(-c2ccccc2)c1[N+](=O)[O-],8,-8
N#Cc1c(N)sc2c1CCCC2,4,-2
O=C(Nc1ccc(F)c(Cl)c1)c1cc([N+](=O)[O-])nn1Cc1ccccc1,92*,-7
Cc1ccc(-c2nc3n(n2)C(=O)CC(c2ccco2)S3)cc1 (stereo not drawn),5,-2
CCN(CC)c1ccc(CNc2ccc3c(c2)ncn3CC)cc1,94*,-2
CC(C)(C)N=C1Nc2ccccc2NC12CCCN(C(=O)Cc1ccccc1)C2 (stereo not drawn),77*,1
CC(C)C(=O)OCCCN1C(=O)CCC12CCC(c1ccccc1)CC2 (stereo not drawn),70*,-9
COc1ccc(NC(=O)CSc2nc3nc(C)c(Cc4ccccc4C)c(C)n3n2)cc1OC,55*,-8
COc1ccc(N2CC(c3nnc(NC(=O)Cc4cccc(F)c4)o3)CC2=O)cc1 (stereo not drawn),29,-3
CCCC1=NN2C(=N)CC(=O)N=C2S1,-4,-9
Cc1ccnc(Nc2nc(CC(=O)NCCc3cccs3)cs2)c1,15,-18
Cc1ccccc1Cc1c(C)nc2c(C(=O)NC(C)C)cnn2c1C,71*,-13
CC(C)(C)N=C1Nc2ncccc2NC12CCCN(C(=O)Cc1cccnc1)C2 (stereo not drawn),5,-3
O=C(c1cc2cn(C3CCCC3)cc2s1)N1CCOCC1,19,-5
COc1cccc(C2(O)CC(C(F)(F)F)=NN2C(=O)c2ccccc2[N+](=O)[O-])c1 (stereo not drawn),14,-1
CCc1ccc(OCC(=O)Nc2ccc(C)c(C)c2)cc1,-57,14
O=C(Nc1ccc(F)c(F)c1)c1cc(S(=O)(=O)N2CCCCC2)ccc1F,-1,2
Cc1cc(=O)[nH]c(SCC(=O)Nc2cc(C(F)(F)F)ccc2Cl)n1,-4,-1
N/C(=N\OC(=O)Oc1ccccc1)c1ccccn1,+,-3
CCCc1ccc(-c2ccc(/C(N)=N/O)cc2)nc1,i,-4
CN(C)C=CC(=N)SCc1c(F)cccc1Cl,·,-10
O=S(=O)(NCC#CCN1CCc2ccccc2C1)c1cccs1,-6,0
CCOC(=O)N1CCC2(CC1)N=C(c1ccccc1O)CC(c1ccc(Cl)cc1)N2 (stereo not drawn),8,-1
SMILES,mHTT CaM bind,Pf apPOL inh
CN(C)CCCN1c2ccccc2Sc2ccc(Cl)cc21,·,10
Cc1ccc(C2=NC3(CCNCC3)NC(c3cc(Cl)ccc3O)C2)cc1C (stereo not drawn),10,0
O=[N+]([O-])c1cc([N+](=O)[O-])c2cccnc2c1Nc1ccccc1,13,-3
COc1cccc(CN2CCc3c(cc(C(=O)Nc4cccc(C)c4C)n3C)C2)c1,43,1
CCOc1ccc(N=c2scc(-c3ccc(C)cc3)n2C)cc1,8,-2
Cc1cccc(C)c1NC(=O)CSC1CC(=O)N(c2ccccc2)C1=O (stereo not drawn),-1,1
COc1ccccc1C1CC(c2ccc(C)cc2C)=NN1C(=O)CN1CCOCC1 (stereo not drawn),63*,-4
CC(=O)N1CCc2cc(Br)cc(S(=O)(=O)NCCc3ccc(C)cc3)c21,38,-10
CCOc1ccccc1C(=O)N1CCC(COc2ccccc2C(=O)N2CCCC2)CC1,-2,-1
Cc1ccccc1NC(=O)NCC1CCN(C(=O)COc2ccccc2)CC1,-3,-8
CC(C)c1ccccc1NS(=O)(=O)c1cccc([N+](=O)[O-])c1,2,-1
Cc1ccc2c(c1)C(=O)c1cnc(/C=C/c3ccccc3)cc1-2,14,-7
COc1ccc2c(c1)CN(c1ccc(C)cc1C)CO2,-9,0
CCCCNC(=O)[C@@H]1CC=C[C@@H]2CCN(Cc3ccc(Cl)c(Cl)c3)C(=O)[C@@H]21,25,-15
CN(C)c1ccc(Nc2c([N+](=O)[O-])cc([N+](=O)[O-])c3cccnc23)cc1,87*,-12
COc1ccc(C)cc1Nc1nc(C)nc2sc(C)cc12,-7,-18
COc1cc(CN2CCc3nc(Nc4ccccc4)ncc3C2)ccc1OC(C)C,57*,-1
COc1cc(C(Nc2ccccn2)c2ccc3cccnc3c2O)cc(Br)c1OC (stereo not drawn),98*,-3
Clc1cc(C=Nc2cccnc2)c(Cl)s1,·,4
COc1ccc(NC(=O)N2CCCC3(C2)Nc2ccccc2NC3=NC(C)(C)C)c(C)c1 (stereo not drawn),25,-7
C=CCOc1ccc(C=Nc2ccc(OC)cc2)c(O)c1,0,-2
Cc1cc(C2CCCCC2)ccc1O,3,-2
CCCC1(CO)CCCN1C(=O)c1ccc2cc[nH]c2c1 (stereo not drawn),55*,25
CCN(CC)c1ccc(/C=C2\C(=O)c3ccc(C(=O)O)cc3C2=O)cc1,62*,1
Cc1cc(CNC(=O)C2CC(=O)N(c3ccc(F)cc3)C2)no1 (stereo not drawn),-11,-3
SMILES,mHTT CaM bind,Pf apPOL inh
COc1cc(Br)c(Br)cc1N,-11,·
O=C(c1ccco1)N1CCC(CCOc2ccc(F)cc2)CC1,0,-4
COc1cccc(OCc2cc(C3Nc4ccccc4C(=O)N3Cc3ccco3)ccc2OC)c1 (stereo not drawn),28,-8
O=C1S/C(=C\c2ccccc2O)C(=O)N1Cc1ccc(F)cc1,-11,-1
Cc1cc2n(n1)C(c1ccccc1)CC(c1ccccc1)=N2 (stereo not drawn),-7,-2
O=C(c1ccc2c(c1)OCO2)n1cccn1,-1,66*
O=C(NC(c1ccccc1)c1ccc2cccnc2c1O)c1ccccc1 (stereo not drawn),100*,2
Cc1ccc(-c2nc3sccn3c2NC(=O)c2ccc(Cl)cc2)cc1,58*,-4
Cn1c(=O)c2nc(SCC#N)n(C)c2n(C)c1=O,-11,-4
CC12CCC(C(=O)N(c3cccc([N+](=O)[O-])c3)C1=O)C2(C)C (stereo not drawn),2,-1
Cc1c(C)n(CC(O)CNc2ccc(Br)cc2)c2ccccc12 (stereo not drawn),100*,6
C=CCC(=O)Nc1cc(-c2ccccc2)nn1-c1cccc(F)c1,2,-1
COc1ccc(C=NC2=NN(c3ccccc3)CC2)cc1,37,2
CCc1cc(-c2n[nH]c(C)c2-c2ccccc2)c(O)cc1O,69*,0
Cn1c(N2CCC(C(=O)N3CCN(c4ccccn4)CC3)CC2)cc(=O)n(C)c1=O,29,-4
CC1CCC(CCC(C)(O)C#CCN(C)C)CC1 (stereo not drawn),12,-3
Cc1nc(NCCN2CCOCC2)c2sc3nc4c(cc3c2n1)COC(C)(C)C4,28,2

# Bioassay records (PubChem)
